Experimental data as given in PubChem BioAssay (EPA / NIEHS).
Results filed as inconclusive are left out. Activity calls are given as the source filed them. Rule for the calls, unless noted: active = hit-call score of the fitted dose curve at least 0.9, where 1 is the maximum; inactive = score below 0.9.

Experiments:
[1] = target: Nucleoli Translocation, AR (gene 367) (UniProt P10275); experiment: UPITT_HCI_U2OS_AR_TIF2_Nucleoli_Agonist: University of Pittsburgh U2OS Androgen Receptor-Transcriptional Intermediary Factor 2 (AR-TIF2) Agonism High Content Imaging Assay for Nucleoli Translocation (AID 2283998; active = hit-call score of the fitted dose curve at least 0.9, where 1 is the maximum)
Summary of the method: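 U2OS cells expressing RFP-tagged human AR and GFP-tagged TIF2; red fluorescence in nucleoli quantified by high-content imaging. Primary screen at 20 uM final (0.2% DMSO); concentration-response 0.195–50 uM (0.5% DMSO), fitted upward versus DMSO.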

[2] = target: Ratio of Nucleoli Translocation and Cytoplasm, AR (gene 367) (UniProt P10275); experiment: UPITT_HCI_U2OS_AR_TIF2_Nucleoli_Cytoplasm_Ratio_Agonist: University of Pittsburgh U2OS Androgen Receptor-Transcriptional Intermediary Factor 2 (AR-TIF2) Agonism High Content Imaging Assay for Ratio of Nucleoli Translocation and Cytoplasm (AID 2284000; active = hit-call score of the fitted dose curve at least 0.9, where 1 is the maximum;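 note: hits raise the red nucleolar to cytoplasm ratio above vehicle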)
Summary of the method: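 Read-out first: nucleolar-to-cytoplasm ratio of red (AR-RFP) signal, quantified by high-content imaging in U2OS cells co-expressing TIF2-GFP. Activity is scored as signal increase over DMSO. Single-point screening used 20 uM final (0.2% DMSO).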

[3] = CCTE_Harrill_HTTr_Viability_MCF7: CCTE's 6-hour Cell Viability Assessment for the High-Throughput Transcriptomics (HTTr) Platform, in MCF-7 cells cultured in DMEM + 10% fetal bovine serum, Harrill Lab (AID 2284010)
Summary of the method: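 Membrane integrity was scored by high-content imaging of propidium iodide dye exclusion after a 6 h exposure across an eight-point dilution series. Data were fitted bidirectionally relative to DMSO as negative control and baseline.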

[4] = CCTE_Harrill_HTTr_Apoptosis_MCF7: CCTE's 6-hour Apoptosis Assessment for the High-Throughput Transcriptomics (HTTr) Platform, in MCF-7 cells cultured in DMEM + 10% fetal bovine serum, Harrill Lab (AID 2284011)
Summary of the method: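 MCF-7 cells in DMEM + 10% FBS exposed 6 h to chemicals over an eight-point dilution series. Caspase-3/7 activation imaged by high-content CellEvent Green staining; fitted bidirectionally versus DMSO.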

[5] = CCTE_Shafer_MEA_acute_spike_number: CCTE's Neural Acute Assay for Total Number of Spikes, Shafer Lab (AID 2284008);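 for AC50: curve fitted for decrease in spike count so AC50 reflects inhibitors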
Summary of the method: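 Rat primary cortical neurons on 48-well MEA plates, DIV 13 or 15, at 37 C. 40 min baseline then 40 min with compound (0.03-40 uM); spikes detected at 8x rms noise, expressed as percent change from baseline.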

[6] = CCTE_Shafer_MEA_acute_firing_rate_mean: CCTE's Neural Acute Assay for Mean Firing Rate, Shafer Lab (AID 2284009);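 note: analyzed for loss of signal so actives lower firing rate relative to DMSO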
Summary of the method: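 Percent change in well-mean firing rate was derived from extracellular spikes detected at 8x rms noise (300-5000 Hz band-pass) before and after a 40-min compound exposure. Cultures were primary rat cortical neurons, tested at 0.03-40 uM.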

[7] = CCTE_Harrill_HTTr_CellCount_MCF7: CCTE's Cell Proliferation Assessment for the High-Throughput Transcriptomics (HTTr) Platform, Harrill Lab (AID 2284012; active = hit-call score of the fitted dose curve at least 0.9, where 1 is the maximum;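 note: cells exposed to compound for six hours; intended direction is loss of nuclei count meaning fewer cells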)
Summary of the method: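 MCF-7 cells were exposed for 6 h to an eight-point dilution series; Hoechst-labeled nuclei were counted by high content imaging. Curves were fitted bidirectionally against DMSO as negative control and baseline, with signal loss indicating reduced cell count.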

[8] = CCTE_Shafer_MEA_acute_burst_number: CCTE's Neural Acute Assay for Single-Electrode Bursts, Shafer Lab (AID 2284013)
Summary of the method: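 Spontaneous network activity of primary rat cortical neurons was recorded extracellularly on microelectrode arrays at 37 C, with 40-min periods before and during exposure to 0.03-40 uM compound on DIV 13 or 15.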

[9] = CCTE_Shafer_MEA_acute_burst_duration_mean: CCTE's Neural Acute Assay for Mean Burst Duration, Shafer Lab (AID 2284014);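 note: hits are decreases in mean burst duration relative to DMSO controls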
Summary of the method: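 Read-out is the per-well percent change in mean burst duration (first to last spike within a single-electrode burst) between 40-min recordings before and after compound. Cultures were primary rat cortical neurons on MEAs, dosed at 0.03-40 uM on DIV 13 or 15.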

[10] = CCTE_Shafer_MEA_acute_per_burst_spike_number_mean: CCTE's Neural Acute Assay for Average Number of Spikes Per Burst, Shafer Lab (AID 2284015);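 note: hits are decreases in mean spikes per burst versus baseline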
Summary of the method: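 Percent change in mean spikes per single-electrode burst is compared between a 40 min baseline and a 40 min recording with compound (0.03-40 uM). Cultures were rat cortical neurons on MEA plates at DIV 13 or 15, recorded at 37 C, with DMSO as the negative control.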

[11] = CCTE_Shafer_MEA_acute_interburst_interval_mean: CCTE's Neural Acute Assay for Mean Interburst Interval, Shafer Lab (AID 2284016);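 note: percent change of mean interburst interval versus each well's own pre-dose baseline; curves fitted for decrease in interburst interval relative to DMSO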
Summary of the method: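 Percent change in mean single-electrode interburst interval was calculated per well from 40 min recordings before and after compound (0.03-40 uM). Recordings were made at 37 C on rat cortical cultures at DIV 13 or 15, with spikes detected at 8x rms threshold.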

[12] = CCTE_Shafer_MEA_acute_burst_percentage_mean: CCTE's Neural Acute Assay for Percentage of Spikes in a Burst, Shafer Lab (AID 2284017);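 for AC50: curve fitted for loss of signal so potency reflects decreased burst percentage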
Summary of the method: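 Well-level mean burst percentage from a 40-min recording after compound (0.03-40 uM) expressed as percent change from a 40-min baseline at 37C. Cultures: primary rat cortical neurons on MEA, dosed on DIV 13 or 15; fitted downward relative to DMSO.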

[13] = CCTE_Shafer_MEA_acute_burst_percentage_std: CCTE's Neural Acute Assay for Standard Deviation of Burst Percentage, Shafer Lab (AID 2284018);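 note: fitted in the negative direction so actives lower burst percentage SD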
Summary of the method: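 Value is percent change from baseline in the across-electrode SD of spikes-in-bursts percentage, wells with >/= 10 active electrodes. Acute 40-min exposure to 0.03-40 uM on DIV 13 or 15 rat cortical cultures, recorded at 37 C after 40-min baseline.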

[14] = CCTE_Shafer_MEA_acute_per_network_burst_spike_number_mean: CCTE's Neural Acute Assay for Average Number of Spikes in a Network Burst, Shafer Lab (AID 2284019);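 for AC50: curve fitted for loss of signal so actives reduce spikes per network burst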
Summary of the method: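 Read-out is mean spike count per network burst, taken as percent change between a 40-min pre-exposure and a 40-min post-exposure recording per well. Rat primary cortical neurons on MEAs at 37 C, DIV 13 or 15; compounds at 0.03-40 uM.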

[15] = CCTE_Shafer_MEA_acute_per_network_burst_spike_number_std: CCTE's Neural Acute Assay for Standard Deviation of Number of Spikes in a Network Burst, Shafer Lab (AID 2284020);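 note: fitted for decrease in spike-number SD versus DMSO so actives lower it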
Summary of the method: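 Spontaneous network activity of primary rat cortical neurons is recorded extracellularly before and after a 40-min compound exposure (0.03-40 uM) at 37 C. The endpoint is the well's percent change in burst spike-number SD.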

[16] = CCTE_Shafer_MEA_acute_per_network_burst_electrodes_number_mean: CCTE's Neural Acute Assay for Mean Number of Electrodes in a Network Burst, Shafer Lab (AID 2284021);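 note: curves fitted for decreases only so hits reduce electrodes per burst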
Summary of the method: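 Rat primary cortical neurons on 48-well MEAs, DIV 13 or 15, were treated at 0.03-40 uM. Spikes were detected at 8x rms noise and recorded at 37 C. The mean electrodes per network burst in a 40 min exposure recording was expressed as percent change from a 40 min baseline.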

[17] = CCTE_Simmons_MITO_max_resp_rate: CCTE's HepG2 Seahorse XF Respirometric Screening Assay at Maximal Respiratory State [uncoupled], Simmons Lab (AID 2284002); conditions: actives raise or lower the signal
Summary of the method: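 HepG2 oxygen consumption measured on Seahorse XF after FCCP uncoupling, following test compound injection; 7 concentrations from 125 nM to 100 uM final. Readings every 6 min over 72 min, three biological replicates; bidirectional fit versus DMSO.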

[18] = CCTE_Simmons_MITO_inhib_resp_rate: CCTE's HepG2 Seahorse XF Respirometric Screening Assay at Inhibited Respiratory State [full ETC block], Simmons Lab (AID 2284006); conditions: actives raise or lower the signal
Summary of the method: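 HepG2 cells on Seahorse XF96; oxygen consumption measured after test compound, then FCCP, then rotenone/antimycin A injections over 72 min. Test chemicals at 7 concentrations, 125 nM–100 uM final. OCR fitted bidirectionally versus DMSO.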

[19] = target: Ratio of Nucleoli Translocation and Cytoplasm, AR (gene 367) (UniProt P10275); experiment: UPITT_HCI_U2OS_AR_TIF2_Nucleoli_Cytoplasm_Ratio_Antagonist: University of Pittsburgh U2OS Androgen Receptor-Transcriptional Intermediary Factor 2 (AR-TIF2) Antagonism High Content Imaging Assay for Ratio of Nucleoli Translocation and Cytoplasm (AID 2283999; active = hit-call score of the fitted dose curve at least 0.9, where 1 is the maximum;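 note: antagonists lower the DHT-driven ratio of nucleolar to cytoplasmic red signal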)
Summary of the method: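 U2OS cells expressing RFP-tagged human AR and GFP-tagged TIF2; compounds tested at 20 uM final (0.2% DMSO) in primary screen, 0.195–50 uM (0.5% DMSO) for concentration response. Readout: nucleolar-to-cytoplasmic red fluorescence ratio by high-content imaging, fitted relative to DHT.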

[20] = CCTE_Simmons_MITO_viability: CellTiter-Glo Viability Assessment for CCTE's HepG2 Seahorse XF Respirometric Screening Assay [post-hoc], Simmons Lab (AID 2284007; active = hit-call score of the fitted dose curve at least 0.9, where 1 is the maximum)
Summary of the method: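 HepG2 cells from the Seahorse XF respirometry run were exposed 90 min to a 7-point series, 125 nM–100 uM final, DMSO vehicle; ATP content then read by luciferase luminescence. Three biological replicates, technical singles; loss of signal fitted versus DMSO.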

Measured: AC50

Nucleoli Translocation, AR (gene 367), sequence (P10275 whole entry, looked up): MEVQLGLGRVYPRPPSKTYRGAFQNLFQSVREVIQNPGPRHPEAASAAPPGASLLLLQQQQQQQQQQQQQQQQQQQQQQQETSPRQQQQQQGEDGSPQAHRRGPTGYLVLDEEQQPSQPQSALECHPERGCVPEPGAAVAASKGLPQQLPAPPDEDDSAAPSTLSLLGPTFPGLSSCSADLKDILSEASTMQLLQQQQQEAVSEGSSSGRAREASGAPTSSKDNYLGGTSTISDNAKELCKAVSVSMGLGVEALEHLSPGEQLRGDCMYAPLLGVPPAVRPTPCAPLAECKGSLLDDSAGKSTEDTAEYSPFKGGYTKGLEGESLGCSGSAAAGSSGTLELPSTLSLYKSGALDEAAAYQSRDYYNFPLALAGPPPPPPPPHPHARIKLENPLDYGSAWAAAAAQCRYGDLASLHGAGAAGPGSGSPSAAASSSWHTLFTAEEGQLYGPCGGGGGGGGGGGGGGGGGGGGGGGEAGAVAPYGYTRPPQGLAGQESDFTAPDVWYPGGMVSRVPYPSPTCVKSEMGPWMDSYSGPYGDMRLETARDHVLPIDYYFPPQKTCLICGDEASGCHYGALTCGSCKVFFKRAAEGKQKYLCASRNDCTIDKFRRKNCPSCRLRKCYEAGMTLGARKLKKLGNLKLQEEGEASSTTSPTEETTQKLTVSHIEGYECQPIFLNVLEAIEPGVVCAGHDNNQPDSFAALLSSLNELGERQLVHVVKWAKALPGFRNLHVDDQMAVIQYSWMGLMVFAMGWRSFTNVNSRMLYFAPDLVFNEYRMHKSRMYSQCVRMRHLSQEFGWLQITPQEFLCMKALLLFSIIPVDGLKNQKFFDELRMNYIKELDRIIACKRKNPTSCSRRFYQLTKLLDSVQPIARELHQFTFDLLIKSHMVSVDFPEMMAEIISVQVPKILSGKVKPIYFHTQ
Ratio of Nucleoli Translocation and Cytoplasm, AR (gene 367), sequence (P10275 whole entry, looked up): as above

COCc1cnc(C2=NC(C)(C(C)C)C(=O)N2)c(C(=O)O)c1 (configuration not stated)
inactive: [1] | [2] | [3] | [4]

O=C(Nc1ccccc1-c1ccc(Cl)cc1)c1cccnc1Cl
active: [12] 28.5 µM
not listed: [1] | [2] | [17] | [18] | [19] | [20]
inactive: all other assays above

CCCCC(C#N)(Cn1cncn1)c1ccc(Cl)cc1 (configuration not stated)
inactive: [17] | [18] | [3] | [4] | [7]

COc1ccc(-c2ccccc2)cc1NNC(=O)OC(C)C
inactive: [1] | [19] | [2] | [17] | [18] | [3] | [4]

COCC(C)N(C(=O)CCl)c1c(C)csc1C (configuration not stated)
inactive: [17] | [18] | [20] | [3] | [4]

CCOP(=S)(OCC)Oc1nc(Cl)n(C(C)C)n1
active: [17] 38.5 µM
inactive: [18] | [20] | [3] | [4] | [7]

COC(=O)N(C(=O)N1CO[C@@]2(C(=O)OC)Cc3cc(Cl)ccc3C2=N1)c1ccc(OC(F)(F)F)cc1
active: [5] 8.32 µM | [6] 8.24 µM | [11] 15 µM | [12] 28.9 µM
not listed: [1] | [17] | [18] | [20]
inactive: all other assays above

CC1(C)C(C(=O)OC(C#N)c2cccc(Oc3ccccc3)c2)C1(C)C (configuration not stated)
active: [10] 0.44 µM | [11] 0.309 µM | [12] 1.28 µM | [14] 0.0749 µM | [16] 0.12 µM
not listed: [1] | [2] | [17] | [18] | [19] | [20]
inactive: all other assays above

CCN(CC)c1nc(C)cc(OP(=S)(OC)OC)n1
inactive: [17] | [18] | [20] | [3] | [4] | [7]

Clc1cccc(C(Cl)(Cl)Cl)n1
inactive: [1] | [2] | [3] | [4] | [7]

Clc1nc(Cl)nc(Nc2ccccc2Cl)n1
not listed: [1] | [2] | [17] | [18] | [19] | [20]
inactive: all other assays above

CC1(C)CCC(=Cc2ccc(Cl)cc2)C1(O)Cn1cncn1 (configuration not stated)
active: [1] 9.87 µM | [2] 15.9 µM
not listed: [7] | [17] | [18] | [20]
inactive: all other assays above
